Sampled rows, rich in hits. Any-hit rate of the full collection: about 21%.
Shiga toxin inh: inhibitors of Shiga toxin in Vero cells | inhibition, % at 38.7 µM | Vero cells, Shiga toxin protein synthesis inhibition reporter | actives 9.2% (n = 290,000); in the data active = inhibition mostly above about 28%, no sharp cut-off; inactive = mostly below about 43%
SARS PLpro yeast: SARS-CoV PLP inhibition in yeast; S. cerevisiae expressing SARS-CoV PLpro, growth rescue; Potency, µM (doses to about 32.9 µM), usual class: activators; actives 0.19% (n = 330,000); AID 485353; calls by dose curve; also: nearly all actives have a fitted effect of over 55% in size
NS1 inh: inhibitors of influenza NS1 protein function; Potency, µM (highest dose often 46.1 µM); AID 2326; actives 0.4% (n = 270,000); calls by dose curve; also: actives are rising curves; nearly all actives have a fitted effect of over 50% in size
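A cell-based growth assay was used: compounds that relieve NS1-induced slow growth of budding yeast raise OD600. Assay medium was yeast nitrogen base with ammonium sulphate and -URA supplement, pH 6.0, with 2% galactose.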
Pf growth 96h: P. falciparum growth inhibition at 96 hours; P. falciparum luciferase reporter growth, 96 h; Potency, µM (series often up to 28.7 µM), hits mostly inhibitors; actives 6.9% (n = 320,000); AID 504834
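Luminescence readout: decreased luciferase signal marks inhibited growth of reporter-expressing P. falciparum in infected red cells (2% hematocrit, 0.05% parasitemia final), exposed to compound two generations (96 h, 37 C, 5% CO2).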
Pf growth 48h: P. falciparum growth inhibition at 48 hours (one generation); AID 504832; actives 5.9% (n = 310,000); Potency, µM (highest dose often 28.7 µM), hits mostly inhibitors; P. falciparum luciferase growth in erythrocytes, 48 h
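Luciferase-expressing P. falciparum in infected erythrocytes (2% hematocrit, 0.1% parasitemia final) in RPMI 1640/0.5% Albumax were exposed to compound for 48 hours at 37 C, 5% CO2; growth read as luminescence.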
Cycloheximide cs: counter-screen hit for Shiga toxin inhibitors, cycloheximide. cell reporter, cycloheximide protein synthesis inhibition counterscreen. max response, %. actives 12% (n = 300,000). AID 2314; in the data active = max response mostly above about 13%, no sharp cut-off; inactive = mostly below about 14%; also: read at 38.3 µM for the half of the compounds with a filed dose
A number is an active result; . = inactive; ? = inconclusive; / = no result given; [ ] = remark or other dose. Unless noted, calls follow the shape of the dose curve; as a rule, active = well fitted inhibition curve with a large enough effect; inconclusive = small, poorly fitted or top-dose-only effect, or another doubt; inactive = no such curve, though single readings can be large or run the other way.

SMILES | Shiga toxin inh | SARS PLpro yeast | NS1 inh | Pf growth 96h | Pf growth 48h | Cycloheximide cs
C(=N\N1CCN(Cc2ccccc2)CC1)/c1cccnc1 | . | . | . | 6.57µM | . | .
COC(=O)CNC(=O)c1cccc(-c2ccc(OC)cc2)c1 | 80 | . | . | 2.3µM | . | 36
COc1ccc(-c2nnn(CC(=O)NCCc3ccc(OC)c(OC)c3)n2)cc1 | . | . | . | . | . | .
NC(=O)c1ccc(NC(=O)c2ccc3c(c2)OCO3)cc1 | . | . | . | . | / | 37
O=[N+]([O-])c1cc(Cc2cc([N+](=O)[O-])c3cccnc3c2O)c(O)c2ncccc12 | / | / | . | / | / | /
c1ccc(Cc2nnc(N3CCCCC3)c3ccccc23)cc1 | . | . | / | ? | . | .
O=C1CCC/C1=C/Nc1ccc(Cl)cc1 | 71.7 | . | / | ? | . | 30.5
Cc1onc(-c2ccccc2Cl)c1C(=O)NC(=S)Nc1ccccc1F | . | . | . | . | 4.1µM | .
COc1ccc2occ(C(C)=O)c2c1 | . | . | . | ? | / | .
O=S(=O)(O)[C@@H](CO)c1ccccc1 (tested in a mixture with another compound) | / | / | . | / | / | /
CCC1=C(OC(=O)N(CC)CC)N2C(=O)OC(=NCC3CC3)[C@]2(C)[C@H]2C1=CC[C@H]1C(=O)NC(=O)[C@H]12 | . | . | . | ? | ? | .
Cc1cccn2cc(COc3ccc(-c4ccccc4)cc3)nc12 | 68.2 | . | / | . | . | 71.4
CCOc1ccccc1NC(=S)NCc1ccco1 | . | . | . | . | / | .
Cc1[nH]n(-c2ccccc2)c(=O)c1/C=N/NC(=O)COc1ccccc1[N+](=O)[O-] | . | 14.1µM | . | ? | ? | .
O=C(CNC(=O)c1ccc([N+](=O)[O-])cc1)N/N=C\c1ccc(OC(=O)c2ccccc2)cc1 | . | . | . | / | ? | .
CCOc1cccc(-c2nnc3n2N=C(c2cc(OC)ccc2OC)CS3)c1 | . | . | . | 12µM | 12µM | .
Cc1onc(-c2ccc(Cl)cc2)c1-c1ccnc(SCC(=O)Nc2cc(Cl)cc(Cl)c2)n1 | . | . | . | ? | ? | .
CN(C)c1cccc(C(=O)OCC(=O)N(C)c2ccccc2)c1 | . | . | . | . | . | .
COc1ccccc1C(=O)Nc1c(C)cc(Br)cc1C | . | . | . | ? | . | .
N#C/C(C(=O)N1CCOCC1)=C1/SC(Cc2ccccc2Cl)C(=O)N1c1ccccc1 (stereo not drawn) | . | ? | . | ? | . | .
Cc1ccc2nc(NC(=O)c3ccc4ncsc4c3)sc2c1 | 60 | . | . | . | . | 33
Cn1ccc(C(=O)Nc2ccc3c(c2)OCCO3)n1 | 71 | . | . | . | . | 49
CC(C)CNC(=O)/C(C#N)=C1\N=C(NC(=O)c2ccco2)c2ccccc21 | . | . | . | ? | ? | 12.4
O=C(NCc1ccc2c(c1)OCO2)c1cccs1 | . | . | . | . | . | .
Fc1ccc(C2=CC(c3cccs3)n3nnnc3N2)cc1 (stereo not drawn) | 59 | . | . | . | . | 27
SMILES | Shiga toxin inh | SARS PLpro yeast | NS1 inh | Pf growth 96h | Pf growth 48h | Cycloheximide cs
O=C1NC(=O)/C(=C\c2ccc(OCc3cccc([N+](=O)[O-])c3)cc2)N1 | . | . | / | . | . | .
OC1(c2ccccc2)CNCCc2ccccc21 (stereo not drawn) | . | . | . | . | .[0.00184 µM] | .
O=C(CSc1nc2ccccc2[nH]1)Nc1c(F)cccc1F | . | . | . | . | . | .
CCOC(=O)c1ccc2c(c1)nc(SCC(=O)c1ccco1)n2CC | . | . | . | . | ? | .
COc1ccc(NC(=O)CSc2nc3ccccc3n2-c2ccccc2)c([N+](=O)[O-])c1 | . | . | . | . | ? | .
N#CCSc1ccccc1NC(=O)CN1C(=O)C2CC=CCC2C1=O (stereo not drawn) | / | . | / | . | . | /
O=C(N1CCOCC1)n1cnc2ccccc21 | . | . | . | . | . | .
COc1ccccc1CNC(=O)CN(Cc1ccc(Cl)cc1)S(C)(=O)=O | . | . | . | . | . | .
Cc1ccc(Nc2nc(CSc3n[nH]c(N)n3)cs2)cc1 | 66.2 | . | . | . | . | 31.4
C/C(=N\NC(=O)c1ccc(Cl)c(Cl)c1)c1cccc(NC(=O)C(C)C)c1 | . | . | . | . | . | .
Cc1cccc(CCNC(=O)CCS(=O)(=O)c2cc3c(cc2C)NC(=O)CO3)c1 | . | . | . | ? | . | .
COCCn1c(SCC(=O)Nc2ccc(Cl)c(S(=O)(=O)N(C)C)c2)nc2ccccc21 | . | . | . | / | 12µM | .
CCOc1ccc(C2CC(=O)n3nc(C45CC6CC(CC(C6)C4)C5)nc3S2)cc1OC (stereo not drawn) | . | . | . | 12µM | . | .
Cc1onc(-c2c(F)cccc2Cl)c1C(=O)OCC(=O)NCc1ccccc1 | / | . | / | ? | ? | /
FC(F)(F)c1ccccc1/C=N/N1CCN(Cc2ccccc2)CC1 | 109.0 | . | . | . | . | 36.2
O=C(COc1ccc(Cl)cc1)Nc1cc2c3c(c1)CC(=O)N3CCC2 | / | . | / | ? | . | /
Cc1ccc(Nc2nc(CSc3nnc(-c4cccs4)o3)cs2)cc1 | 74.2 | . | . | ? | . | 47.5
COc1ccc(C2C=C3CN(C(=O)OC(C)(C)C)S(=O)(=O)C3CC2OC(=O)c2cccc(C)c2)cc1 (stereo not drawn) | . | / | / | / | / | .
C=CCN1CC(O)=C(c2nc3ccccc3[nH]2)C1=N | 127.7 | . | / | . | . | 56.3
O=C(NCC12CC3CC(CC(C3)C1)C2)c1nn2cccnc2c1Cl | . | . | . | / | . | .
Cc1ccc(NC(=O)c2ncn(CC(=O)N[C@H](CO)Cc3c[nH]c4ccccc34)n2)cc1C | / | . | / | / | / | /
CC(C)(C)c1cc(C(=O)NNc2cc(C(F)(F)F)ccc2Cl)n(Cc2ccccc2)n1 | 43.4 | . | . | 11.7µM | 13.1µM | 28.1
CCCCC(=O)Nc1nc2c(OC)ccc(OC)c2s1 | . | . | . | ? | / | .
COc1cc2c(cc1OC)C(=O)N1[C@H]3c4ccccc4OC[C@@H]3[C@H](c3ccccc3)[C@]1(C)C(=O)N2 | / | . | / | ? | ? | /
O=C(O)c1cccc(Nc2c([N+](=O)[O-])c(=O)oc3ccccc23)c1 | 125 | . | . | . | . | 73
SMILES | Shiga toxin inh | SARS PLpro yeast | NS1 inh | Pf growth 96h | Pf growth 48h | Cycloheximide cs
Cc1ccc(/C=N/Nc2nc3ccccc3s2)o1 | 74.5 | . | . | ? | . | 43.1
COC(C/C=C\[C@@H](O)COCc1ccccc1)OC | . | . | . | . | . | .
Cn1cccc1C(=O)OCC(=O)c1cc2ccccc2o1 | 62.3 | . | . | . | . | 28.8
O=[N+]([O-])c1ccc(Sc2nnnn2-c2ccccc2)nc1 | . | . | / | ? | ? | .
COc1cc(/C=C2\NC(=S)NC2=O)ccc1OCc1cccc(C(=O)O)c1 | 102 | . | . | . | . | 79
CC1SCC(NC(=O)c2ccc(Cl)cc2)CS1 (stereo not drawn) | 48.8 | . | . | . | . | 28.9
CCc1ccc(Nc2cnn(-c3nc4ccccc4s3)c(=O)c2Cl)cc1 | 84 | . | . | ? | . | 71
